Reference: the supplement of paper PMC6992640
± gives the standard deviation of the averaged measurements.

Columns and labels:
Test in all cases: cell viability (% of vehicle); higher = less cytotoxic
HCI01 [1] = cells of a triple-negative basal-like breast cancer xenograft; conditions: 1 µM; 72 h
UCD52 [2] = cells of a triple-negative basal-like breast cancer xenograft; conditions: 1 µM; 72 h
WHIM2 [3] = cells of a triple-negative basal-like breast cancer xenograft; conditions: 1 µM; 72 h
WHIM30 [4] = cells of a triple-negative basal-like breast cancer xenograft; conditions: 1 µM; 72 h
HCI01 [5] = conditions: 10 µM; 72 h
HCI03 = cells of an ER-positive luminal breast cancer xenograft; conditions: 10 µM; 72 h
HCI09 = cells of a triple-negative luminal androgen receptor type breast cancer xenograft; conditions: 10 µM; 72 h
HCI11 = cells of an ER-positive luminal breast cancer xenograft; conditions: 10 µM; 72 h
HCI13 = cells of an ER-positive luminal breast cancer xenograft; conditions: 10 µM; 72 h
HCI16 = cells of a triple-negative basal-like breast cancer xenograft; conditions: 10 µM; 72 h
UCD52 [6] = conditions: 10 µM; 72 h
WHIM2 [7] = conditions: 10 µM; 72 h
WHIM30 [8] = conditions: 10 µM; 72 h

| Compound | cell viability (HCI01 [1]) | cell viability (UCD52 [2]) | cell viability (WHIM2 [3]) | cell viability (WHIM30 [4]) | cell viability (HCI01 [5]) | cell viability (HCI03) | cell viability (HCI09) | cell viability (HCI11) | cell viability (HCI13) | cell viability (HCI16) | cell viability (UCD52 [6]) | cell viability (WHIM2 [7]) | cell viability (WHIM30 [8]) |
| --- | --- | --- | --- | --- | --- | --- | --- | --- | --- | --- | --- | --- | --- |
| O=C(NC1CCN(CCCCC2(C(=O)NCC(F)(F)F)c3ccccc3-c3ccccc32)CC1)c1ccccc1-c1ccc(C(F)(F)F)cc1 [Lomitapide] | 92.2 | 56.3 | 62.7 | 63.8 | 34.8 ± 7.4 | 49.3 | 26.5 ± 2.4 | 43.7 | 33.8 ± 3.2 | 47.3 | 33 ± 3 | 41 ± 4.1 | 109 ± 5.5 |
| CSc1ccc2c(c1)N(CCC1CCCCN1C)c1ccccc1S2.Cl (configuration not stated) [Thioridazine HCl] | 87 | 82.5 | 92.4 | 84.7 | 44.9 ± 9.3 | 52.1 | 26.4 ± 1.2 | 88.4 | 55.6 ± 3.4 | 41.4 | 36.8 ± 0.53 | 42.2 ± 10 | 61.9 ± 3.6 |
| Clc1ccc(COC(Cn2ccnc2)c2ccc(Cl)cc2Cl)cc1.O=[N+]([O-])O (configuration not stated) [Econazole nitrate] | 101 | 92 | 115 | 92.7 | 33.7 ± 2 | 88.1 | 27.3 ± 11 | 116 | 36.3 ± 1.7 | 105 | 54 ± 2.1 | 45.3 ± 14 | 90.6 ± 24 |
| Cl.OC(c1cc(C(F)(F)F)nc2c(C(F)(F)F)cccc12)C1CCCCN1 (configuration not stated) [Mefloquine hydrochloride] | 97.5 | 66 | 103 | 74 | 31.9 ± 1.3 | 40.5 | 23.9 ± 5.5 | 51.4 | 44.6 ± 6.4 | 30 | 30.3 ± 5.2 | 37.7 ± 2 | 49 ± 2.9 |
| Clc1ccc(C(Cn2ccnc2)OCc2ccsc2Cl)c(Cl)c1 (configuration not stated) [Tioconazole] | 98.7 | 104 | 111 | 90.1 | 115 ± 63 | 110 | 40.7 ± 32 | 92.1 | 50.1 ± 3.6 | 119 | 60.2 ± 8.4 | 35.8 ± 5.1 | 100 ± 2.3 |
| O=C(O)c1cc(O)c(O)c(O)c1 [Gallic acid] | 96.4 | 97.1 | 82.1 | 102 | 77.5 ± 0.96 | 107 | 90.8 ± 9.4 | 54.3 | 105 ± 7.6 | 126 | 91.2 ± 8.8 | 58 ± 13 | 84.5 ± 8.9 |
| CC(O)C(=O)O.CCOc1ccc2nc3cc(N)ccc3c(N)c2c1.O [Ethacridine lactate monohydrate] | 83.7 | 95.6 | 58.8 | 68.3 | 57.6 ± 15 | 41.6 | 24.4 ± 4.4 | 36.3 | 57.4 ± 17 |  | 158 ± 32 | 49.6 ± 8.4 | 76.2 ± 3 |
| C[C@H]1O[C@@H](O[C@H]2[C@@H](O)C[C@H](O[C@H]3[C@@H](O)C[C@H](O[C@H]4CC[C@@]5(C)[C@H](CC[C@@H]6[C@@H]5C[C@@H](O)[C@]5(C)[C@@H](C7=CC(=O)OC7)CC[C@]65O)C4)O[C@@H]3C)O[C@@H]2C)C[C@H](O)[C@@H]1O [Digoxin] | 50.6 | 25.3 | 138 | 25.7 | 35.2 ± 3 | 97.9 | 40.1 ± 17 | 69.2 |  | 45.8 | 66.6 ± 8.6 | 66.4 ± 7.6 | 41.4 ± 1.1 |
| COc1cc2c(Nc3ccc(Br)cc3F)ncnc2cc1OCC1CCN(C)CC1 [Vandetanib (ZD6474)] | 70 | 46.5 | 37.5 | 64.8 | 59.1 ± 20 | 32.2 | 30.7 ± 21 | 52.9 | 73.4 ± 36 | 56.4 | 25.2 ± 4.2 | 54.4 ± 11 | 25.7 ± 1.9 |
| CCC(NC(=O)C(C)NC)C(=O)N1CC(O)CC1Cc1c(-c2[nH]c3cc(F)ccc3c2CC2CC(O)CN2C(=O)C(CC)NC(=O)C(C)NC)[nH]c2cc(F)ccc12 (configuration not stated) | 82.8 | 68.5 | 36.3 | 56.6 | 133 ± 5.6 | 99.5 | 146 ± 36 | 128 |  | 115 | 93.8 ± 8.2 | 114.1 ± 0.19 | 149 ± 20 |
| CCOc1nc2cccc(C(=O)OC(C)OC(=O)OC3CCCCC3)c2n1Cc1ccc(-c2ccccc2-c2nn[nH]n2)cc1 (configuration not stated) [Candesartan Cilexetil] | 88.5 | 97.3 | 106 | 99.7 | 18.1 ± 12 | 94.5 | 18.3 ± 4.6 | 72.3 | 47.71 ± 0.052 | 75.3 | 74.3 ± 16 | 37.6 ± 6.6 | 128 ± 5.3 |
| CC(C)C1=CC(=C2NNC(=O)N2c2ccc3c(ccn3C)c2)C(=O)C=C1O [Ganetespib (STA-9090)] | 83.9 | 46.6 | 55.2 | 138 | 59.1 ± 28 | 53.9 | 25.3 ± 2 | 36.5 |  | 68.2 | 48.6 ± 9.8 | 95 ± 7.9 | 96.6 ± 1.9 |
| CNC(=O)c1cc(Oc2ccc(NC(=O)Nc3ccc(Cl)c(C(F)(F)F)c3)c(F)c2)ccn1.Cl [Regorafenib hydrochloride] | 104 | 71.5 | 104 | 98.7 | 56.2 ± 0.73 | 114 | 82.2 ± 10 | 65.5 | 36.7 ± 1.2 | 62.7 | 93.8 ± 11 | 97.7 ± 4.6 | 60.6 ± 32 |
| CC(Oc1cc(-c2cnn(C3CCNCC3)c2)cnc1N)c1c(Cl)ccc(F)c1Cl [(R)-Crizotinib] | 154 | 67.6 | 106 | 95.7 | 60 ± 23 | 135 | 24.8 ± 3.8 | 89.6 | 141.8 ± 0.89 | 41.9 | 23.1 ± 3.7 | 39.3 ± 3.3 | 125 ± 27 |
| COc1ncc(-c2ccc3nccc(-c4ccnnc4)c3c2)cc1NS(=O)(=O)c1ccc(F)cc1F | 53 | 23.2 | 31.9 | 48 | 64.11 ± 0.34 | 65.6 | 26.64 ± 0.21 | 70.3 |  | 147 | 43.4 ± 1 | 49.7 ± 7.6 | 42.9 ± 2.3 |
| CCCCc1oc2ccccc2c1C(=O)c1cc(I)c(OCCN(CC)CC)c(I)c1.Cl [Amiodarone HCl] | 96.6 | 101 | 94.7 | 98.4 | 69.5 ± 16 | 54.7 | 32.8 ± 9.1 | 75 | 36.2 ± 4 | 60 | 40.7 ± 7.3 | 37 ± 6 | 83.1 ± 5.7 |
| C=C1C(=CC=C2CCCC3(C)C2CCC3C(C)CCCC(C)(C)O)CC(O)CC1O (configuration not stated) [Calcitriol] | 70.8 | 50.1 | 46.8 | 92.9 | 27.6 ± 12 | 119 | 27 ± 5.2 | 73.4 | 66.4 ± 6.8 | 107 | 55.7 ± 0.62 | 39.3 ± 9.2 | 137 ± 14 |
| Nc1ccc2cc3ccc([NH3+])cc3nc2c1.Nc1ccc2cc3ccc([NH3+])cc3nc2c1.O=S(=O)([O-])[O-] [Proflavine Hemisulfate] | 91.4 | 139 | 51.3 | 58.8 | 82.6 ± 55 | 144 | 23.3 ± 3.6 | 41.6 |  | 165 | 54.6 ± 16 | 50.3 ± 13 | 85.2 ± 2.2 |
| CC(CCC(=O)O)C1CCC2C3CCC4CC(O)CCC4(C)C3CCC12C (configuration not stated) [Lithocholic Acid] | 89.2 | 96.6 | 92.9 | 91.5 | 65.5 ± 50 | 132 | 95.1 ± 24 | 103 | 84.8 ± 7 | 91.3 | 86.8 ± 6.5 | 37.8 ± 10 | 90.1 ± 6.3 |
| C=C1C(=CC=C2CCCC3(C)C2CCC3C(C)C=CC(C)C(C)C)CC(O)CC1O (configuration not stated) [Doxercalciferol] | 75.3 | 63.6 | 61.8 | 93.1 | 39.4 ± 14 | 137 | 26.4 ± 8.6 | 75.3 | 52.8 ± 3 | 106 | 54.8 ± 6.5 | 50.8 ± 12 | 180 ± 17 |
| COc1cccc2c1C(=O)c1c(O)c3c(c(O)c1C2=O)CC(O)(C(=O)CO)CC3OC1CC(N)C(O)C(C)O1.Cl (configuration not stated) [Doxorubicin (Adriamycin) HCl] | 93.6 | 38.7 | 26.8 | 45.9 | 70.4 ± 23 | 196 | 29.7 ± 8.2 | 41.4 |  | 66.1 | 33.1 ± 1.4 | 35.6 ± 6.6 | 77 ± 21 |
| Clc1ccc(C(Cn2ccnc2)OCc2ccc(Sc3ccccc3)cc2)c(Cl)c1.O=[N+]([O-])O (configuration not stated) [Fenticonazole Nitrate] | 89.6 | 92.5 | 107 | 91.5 | 40.8 ± 0.92 | 96.9 | 19.2 ± 2.4 | 74.8 | 44.74 ± 0.32 | 105 | 59.12 ± 0.32 | 40.7 ± 11 | 91.8 ± 8.3 |
| COc1cc2nccc(Oc3ccc(NC(=O)NC4CC4)c(Cl)c3)c2cc1C(N)=O [Lenvatinib (E7080)] | 89.1 | 56.2 | 83 | 94.1 | 94.2 ± 28 | 70.5 | 79.8 ± 7.3 | 48.6 | 44.8 ± 3.3 | 61.4 | 57.8 ± 6.3 | 64 ± 21 | 48.1 ± 2 |
| O=C(C=Cn1cnc(-c2cc(C(F)(F)F)cc(C(F)(F)F)c2)n1)NNc1cnccn1 | 67.4 | 59.5 | 66.1 | 41.8 | 41.9 ± 24 | 41 | 31.5 ± 14 | 92.7 | 35.4 ± 2.5 | 73.2 | 80.1 ± 1.8 | 70.94 ± 0.096 | 46.7 ± 0.48 |
| CC(C)c1nc(CN(C)C(=O)NC(C(=O)NC(Cc2ccccc2)CC(O)C(Cc2ccccc2)NC(=O)OCc2cncs2)C(C)C)cs1 (configuration not stated) [Ritonavir] | 88.2 | 82.1 | 88.4 | 91.1 | 72 ± 3.7 | 98 | 48.2 ± 0.57 | 83.6 | 57.8 ± 3.3 | 96.1 | 41.5 ± 0.54 | 62.6 ± 2.7 | 82 ± 16 |
| CO[C@H]1C[C@@H]2CC[C@@H](C)[C@@](O)(O2)C(=O)C(=O)N2CCCC[C@H]2C(=O)O[C@H]([C@H](C)C[C@@H]2CC[C@@H](O)[C@H](OC)C2)CC(=O)[C@H](C)/C=C(\C)[C@@H](O)[C@@H](OC)C(=O)[C@H](C)C[C@H](C)/C=C/C=C/C=C/1C [Rapamycin (Sirolimus)] | 78.1 | 52.6 | 68.3 | 75.4 | 40.4 ± 7.5 | 69.6 | 30.6 ± 8.6 | 51.6 | 39.5 ± 5.2 | 57.1 | 25.5 ± 2.9 | 42 ± 2.1 | 68.9 ± 29 |
| O=C(c1ccc(F)c(F)c1Nc1ccc(I)cc1F)N1CC(O)(C2CCCCN2)C1 (configuration not stated) [Cobimetinib] | 74.9 | 52.9 | 58.8 | 59.8 | 76.8 ± 21 | 80.6 | 64.7 ± 24 | 82.8 | 74.8 ± 0.28 | 63.2 | 42.65 ± 0.23 | 48.9 ± 3.3 | 78.2 ± 2.8 |
| C#Cc1cccc(Nc2ncnc3cc(OCCOC)c(OCCOC)cc23)c1.Cl [Erlotinib Hydrochloride] | 63.1 | 68.3 | 50.1 | 80.5 | 75.1 ± 35 | 50 | 59 ± 12 | 104 | 69.8 ± 5.8 | 100 | 52.4 ± 1.8 | 48 ± 8.3 | 84.5 ± 5.2 |
